Source: PubChem
Rows were chosen to be rich in hits. Some 2.2% of all compounds tested hit in one or more screens of this group.
M1 ag parental: M1 agonist counterscreen hit in parental CHO-K1 cells; Fluo-8 calcium fluorescence; scaled to maximal ATP response, vehicle zero; AID 602248; 0.48% of 360,000 active; activation, % at 3 µM; in the data active = activation above about 15%;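 also: untransfected CHO-K1 host cells lacking M1 receptor as counterscreen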
TMEM16A inh: blocks the mouse calcium-activated chloride channel TMEM16A. 1.2% of 310,000 active. normalized B-score (activity score, 25-100; higher = stronger inhibition) at 10 µM. AID 588511. HEK293 TMEM16A/YFP iodide influx fluorescence, ionomycin. Q8BHY3;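 active = ratio plate-corrected score three or more library SD toward inhibition, starting fluorescence score within five deviations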;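 also: score derived from kinetic fluorescence span divided by baseline fluorescence per well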
NTR1 agonist: agonists of human neurotensin receptor NTR1; NTR1-U2OS beta-arrestin-GFP spot imaging, agonist mode; activation, % at 20 µM; 0.17% of 330,000 active; AID 493036;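 active = activation at or above 40% of the spot to cytoplasm intensity ratio, with at least 20 cells analyzed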
CHO-K1 Ca antag: counter-screen for M1 antagonists: effect in parental CHO-K1 cells; ATP-induced calcium, Fluo-8 fluorescence; inhibition, % at 3 µM; 0.6% of 360,000 active;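 active = inhibition above a per-plate cutoff, the plate's mean sample inhibition plus 3 SD, cut at about 24% in these data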
M1 PAM parental: counter-screen for M1 PAMs: effect in parental CHO-K1 cells; ATP EC20, Fluo-8 calcium fluorescence; 0% at ATP EC20, 100% at ATP max; activation, % at 3 µM; 0.02% of 360,000 active;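 active = activation above the run cutoff, the mean activation of all test compounds plus 3 SD, cut at about 40% in these data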;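 also: peak over basal fluorescence ratio in a 140 s read after ATP addition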
TMEM16A act: activators or potentiators of mouse TMEM16A chloride channel | Q8BHY3 | HEK293 TMEM16A/YFP-H148Q/I152L, iodide quench fluorescence; active compounds read low | B-score at 10 µM | 0.3% of 340,000 active | AID 623877;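 active = fluorescence-ratio B-score plate-corrected deviation score at least 3 library SD below zero, with starting fluorescence score within 5 deviations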;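 also: channel opened by trigger with iodide after compound preincubation; score built on the fluorescence ratio of max minus min over baseline; more negative score means more quench and so TMEM16A activation or potentiation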
A number is an active result; i = inactive; nt = no result given.

SMILES | M1 ag parental | TMEM16A inh | NTR1 agonist | CHO-K1 Ca antag | M1 PAM parental | TMEM16A act
COc1cnc(-c2ccccn2)nc1Oc1ccccc1Cl | i | i | i | i | i | i
COc1ccc(CCC2(C)NC(=O)N(C(C)C(=O)Nc3ccccc3F)C2=O)cc1 (stereo unspecified) | i | nt | i | i | i | i
COc1ccccc1C(NC(=O)C1CCCCC1)c1c(O)ccc2ccccc12 (stereo unspecified) | 20.2 | i | i | i | i | i
Cc1ccc(S(=O)(=O)N2CCC(=O)N(C(COCc3ccc(Cl)cc3)Cc3ccccc3)CC2)cc1 (stereo unspecified) | i | i | i | i | i | -24.5
COc1ccc(O[C@H]2C=C[C@@H](c3ccccc3)O[C@@H]2COC(=O)CC/C(C)=N/OC[C@@H](O)COCc2ccco2)cc1 | nt | 25 | i | nt | nt | nt
OC(CNCCc1ccc(C(F)(F)F)cc1)COc1cccc2ccccc12 (stereo unspecified) | i | i | i | i | i | i
CCCCn1c(O)c2n(c1=O)Cc1ccccc1N=C2c1ccccc1 | i | nt | nt | i | i | nt
COc1cc(C(=O)NCc2cccnc2)ccc1OCC(=O)Nc1cccc(C(F)(F)F)c1 | 16.6 | i | i | i | i | i
N#CC1=C(N)NC(SCc2ccc(F)cc2)=C(C#N)C12CCCCC2 | i | 100 | i | i | i | i
COc1cccc(N/C(N)=N/c2nc(C(F)(F)F)cc(C(F)(F)F)n2)c1 | i | i | i | i | i | i
Cc1nnc2c3ccccc3c(-c3cccs3)nn12 | i | i | i | i | i | i
CCC1=NN(C(=O)c2ccc([N+](=O)[O-])cc2)C(O)(c2ccccc2)C1 (stereo unspecified) | i | 25 | i | i | i | i
COc1ccc(Cn2nnnc2C(C(C)C)N(Cc2ccco2)Cc2cccs2)cc1 (stereo unspecified) | i | i | i | i | i | i
CCNC(=O)C1CC(=O)N(CCCc2ccccc2)C(=Nc2ccccc2)S1 (stereo unspecified) | 19.5 | i | i | i | i | i
COc1ccc(CNC(=O)C(C)OC(=O)c2cccc(N(C)C)c2)cc1 (stereo unspecified) | i | nt | i | i | i | i
CCCN1C(=O)C(=O)N(CC(=O)N2c3ccccc3NC(=O)CC2C)C1=O (stereo unspecified) | i | nt | nt | i | i | nt
CCOc1ccccc1N(CC(=O)N1CCOCC1)S(=O)(=O)c1ccc(SC)cc1 | i | nt | nt | i | i | -9.79
O=S1(=O)CCN(Cc2ccncc2)CC1 | i | nt | nt | i | i | nt
O=c1c(Cc2ccc(Cl)cc2)c(O)ccn1Cc1cccc(Cl)c1 | i | i | i | i | i | i
O=C(O)/C=C1\NC(=O)c2ccccc21 | i | i | i | i | i | i
CSc1ccccc1OCc1cc(C(=O)N2CCC(Oc3cccnc3)CC2)no1 | i | 25 | i | i | i | i
COc1ccc(C2=NN(C(=O)CCC(=O)O)C(c3ccccc3)C2)cc1 (stereo unspecified) | i | nt | i | i | i | i
COc1c(O)cc2c(c1O)C1OC(CO)C(O)C(O)C1OC2=O (stereo unspecified) | i | i | i | 28 | i | i
CCOc1ccc(Cl)cc1-c1cc(C(=O)NCCOC)[nH]n1 | i | nt | nt | i | i | nt
COc1ccccc1NC(=O)c1ccccc1C(=O)Nc1ccccc1OC | i | i | i | i | i | i
SMILES | M1 ag parental | TMEM16A inh | NTR1 agonist | CHO-K1 Ca antag | M1 PAM parental | TMEM16A act
CNc1ncnc2c1ncn2[C@H]1CN(CCOC)C[C@@H](CO)O1 | i | nt | nt | i | i | nt
CCOC(=O)c1ccc2c(c1)N(CC(=O)N1CCCC1)C(=O)C(C)(C)O2 | i | i | i | i | i | i
c1coc(CN(Cc2ccco2)c2ncnc3c2oc2ccccc23)c1 | i | 100 | i | i | i | i
CN(Cc1ccccc1)C(=O)CSc1n[nH]c(N)n1 | i | i | i | i | i | i
Nc1nc2c(ncn2[C@@H]2O[C@H](CNC(=O)[C@H](N)Cc3cncn3COCc3ccccc3)[C@@H](O)[C@H]2O)c(=O)[nH]1 | i | nt | nt | i | i | nt
O=C(ONc1ccc(N=NC(=O)c2ccccc2O)cc1)c1ccccc1 | i | i | i | 28 | i | i
COc1cccc(-c2ccc(C3=CC(=O)CC(C)(C)C3=O)cc2)c1OC | i | nt | nt | i | i | nt
CN(C)C=Nc1c(Br)cc(Br)c2nonc12 | 18 | i | i | i | i | i
CCc1nc2ccc(C(=O)N3CCNC(=O)C3)cn2c1N(C)CCC(C)C | i | nt | nt | i | i | nt
CC(c1ccccn1)N(CCN(C)C)C(=S)Nc1cccc(F)c1 (stereo unspecified) | i | i | i | i | i | i
COc1ccc(C2CC(C(F)(F)F)n3nc(CO)c(Cl)c3N2)cc1OC (stereo unspecified) | i | i | i | i | i | -13.7
COC(=O)CNC(=O)c1ccccc1C | i | i | i | 26.1 | i | i
O=C(CCN1C(=O)/C(=C\c2ccccc2)SC1=S)N1CCCCC1 | 15.1 | i | i | i | i | i
CC(C)CC(=O)NC(Nc1ccc([N+](=O)[O-])cc1)C(Cl)(Cl)Cl (stereo unspecified) | 16.4 | i | i | i | i | i
COc1ccc(CC(=O)N2CCC(CCC(=O)Nc3ccccc3)CC2)cc1 | i | i | i | 24 | i | i
CCOC(=O)c1cc(=O)nc(N)s1 | i | nt | nt | i | i | nt
COc1ccc(/C=C/C(=O)Nc2cccc(C(C)=O)c2)cc1 | 19.4 | i | i | i | i | i
COC(CNC(=O)c1ccc2c(c1)ncn2-c1ccc(C)cc1C)OC | 17.5 | i | i | i | i | i
N#CC(C(=O)NCCc1ccccc1)c1nc2ccccc2nc1N1CCOCC1 (stereo unspecified) | i | i | i | i | i | i
CC(=O)Nc1cccc(C(=O)/C=C/c2ccc(N(C)C)cc2)c1 | 87.4 | i | i | 44.4 | i | i
CC(=O)N1CCc2cc(S(=O)(=O)N3CCc4ccccc43)ccc21 | 15.2 | i | i | i | i | i
CCOc1cc(CNCCSc2nnnn2C)cc(Br)c1OCc1ccccc1F | i | i | i | i | i | i
CCOc1ccccc1OC(=O)c1ccco1 | i | i | i | 27.3 | i | i
CN(C)c1ccc(/C=C2\SC(=S)N(Nc3ncc(C(F)(F)F)cc3Cl)C2=O)cc1 | 20.5 | i | i | 38.6 | i | i
Oc1cccc2c(NC(=S)Nc3ccc(SC(F)F)cc3)cccc12 | i | 100 | i | i | i | i
CC(=O)c1cccc(NC(=O)c2ccc(-c3c(C)noc3C)c3ccoc23)c1 | i | nt | nt | i | i | nt
